This passage reports growth results from PubChem BioAssay (NCI).

The structures appear in SMILES notation. This is part of a sample that, as a whole, favours compounds with a hit. Of some 83,000 tested, about 20% had one in any assay.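 Cells were grown in 96-well plates and exposed to the test compound at a single concentration for 48 hours; results are reported as percent growth, with values below 10 considered active.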 Calls of active or inactive are those of the source.

For one assay, the system named is LOX IMVI melanoma. In words: NCI-60 one-dose screen, 48 h (100 = growth as untreated, 0 = no growth, -100 = all killed). The conditions noted are these: 10 µM unless noted.
In the case of `Nc1c(C(=O)c2ccc(F)cc2)sc2nc3c(cc12)CCCC3`, the growth is 75.8% (inactive).

Consider `COc1cccc(/C=C2\SC(N3CCN(c4ccccn4)CC3)=NC2=O)c1`, for which the growth was 94.7% (inactive).

On to `CCCC(C(=O)OCC)C(C)OC(=O)OCC` (stereo not drawn), for which the growth was 99.1% (inactive).

As to `O=C(/C=C/CN1CCOCC1)Nc1cc2c(Nc3cccc(Cl)c3F)ncnc2cc1OCCOC(F)F`, the growth is 80.7% (inactive).

In the case of `COc1ccc(-c2nc3sccn3c2-c2ccnc(NCCCNS(=O)(=O)c3ccc4ccccc4c3)n2)cc1`, the growth was 53.9% (inactive).

For `CC(CCc1ccccc1)NC(=O)c1n[nH]c(=O)c2ccccc12` (stereo not drawn), the growth was 95.4% (inactive).

On to `Cc1cc(NC(=O)COC(=O)c2sc3cc(F)ccc3c2Cl)no1`, for which the growth is 103% (inactive).

For `COc1ccc(C(=O)c2cc(OC)c(OC)c(OC)c2)cc1/C=C/C(=O)c1ccc2c(c1)OCO2`, the growth is -36.5% (active).

For `COc1ccc(/C=C/c2cc(N3CCOCC3)c3cc(F)c(F)cc3n2)cc1OC`, the growth was 1.22% (active).

Consider `CCn1cc(C(=O)O)c(=O)c2cc(F)c(N3CCN(S(=O)(=O)c4c(C)cc(C)cc4C)CC3)cc21`, for which the growth was 61.3% (inactive).

On to `O=C(Nc1cc(C(F)(F)F)cc(C(F)(F)F)c1)Nc1ccc(OCc2nnc(-c3ccc(Cl)cc3)o2)c(F)c1`, for which the growth is 3.82% (active).

Consider `O=C(c1ccncc1)N1N=C(c2ccc(Cl)cc2)CC1c1c[nH]c2ccccc12` (stereo not drawn), for which the growth is 86.9% (inactive).

For the compound `CC(Br)C(OC(=O)c1ccccc1Cl)c1cc2c(cc1Br)OCO2` (stereo not drawn), the growth was 92.1% (inactive).

Regarding `CCC(c1ccc(OC)cc1)C(CC)c1ccc(O)c(CN2CCCC2)c1` (stereo not drawn), the growth was -79.1% (active).

For the compound `CC(C)(C)OC(=O)N[C@@H](Cc1ccccc1)C(=O)N(Cc1ccccc1)C1(C(=O)NCc2ccccc2)CCN(Cc2ccccc2)CC1`, the growth is 39% (inactive).

As to `Cn1c(-c2nonc2NC(=O)c2ccc(F)cc2)nc2ccccc21`, the growth was 97.8% (inactive).

`c1ccn2nnnc2c1`: the growth was 91.9% (inactive).

On to `c1cncc(CNc2ccccc2-c2nnc(Nc3ccc4c(c3)OCCO4)o2)c1`, for which the growth is 27.1% (inactive).

Turning to `COc1cc2nc(SCc3cc(OC)c(OC)c(OC)c3)n(Cc3ccccc3)c(=O)c2cc1OC`, the growth was 37.7% (inactive).

In the case of `COc1ccc(C(=O)N2CCN(C(=O)c3cc(OC)c(OC)c(OC)c3)CC2)cc1OCCCCOc1cc2c(cc1OC)C(=O)N1CCC[C@H]1C=N2`, the growth was 106% (inactive).

On to `O=S(=O)(NCCNc1cc(-c2cn(-c3ccccc3)nc2-c2ccccc2)ccn1)c1cccc2ccccc12`, for which the growth is 45.8% (inactive).

Consider `O=S(=O)(NCCNc1nccc(-c2c(-c3ccccc3)nc3sccn23)n1)c1ccc(O)cc1`, for which the growth was 31.4% (inactive).

Take `Cc1ccc2c(c1)C(C)Cc1c(N(C)C)ncnc1N2C` (stereo not drawn): the growth was 37.7% (inactive).

As for `CCN(CC)c1cc(/C=C/c2ccc(OC)c(OC)c2)nc2cc(F)c(F)cc12`, the growth is 25.9% (inactive).

`COc1ccc(-c2nc3sccn3c2-c2ccnc(NCCCNS(=O)(=O)c3ccc(C)cc3)n2)cc1`: the growth was 11% (inactive).

In the case of `C=C1C(=O)O[C@H]2[C@H]1CC/C(Cn1cc(-c3ccc(N)cc3)nn1)=C\CC[C@@]1(C)O[C@@H]21`, the growth is -63.6% (active).

Regarding `CC(C)N(Cc1ccc(CN(C(=O)CCl)C(C)C)cc1)C(=O)CCl`, the growth is -61.2% (active).

Turning to `COc1ccc(NC(=S)/N=c2\oc3c(OC)cccc3cc2-c2cc3ccccc3[nH]2)cc1`, the growth was 76.8% (inactive).

Take `Cc1cnc(NC(=O)C(Cc2ccccc2)NC(=O)c2ccccc2)s1` (stereo not drawn): the growth was 55.9% (inactive).

`CC(C)C[C@H](NC(=O)Cn1ccc(NCc2ccccc2)cc1=O)B(O)O`: the growth is -65.5% (active).

Regarding `CN1CCN(CCCOc2ccc3nc(Nc4ccc(C(F)(F)F)c(Cl)c4)ccc3c2)CC1`, the growth is -83.1% (active).

Consider `O=C(CCCn1c2c(sc3ccccc32)c(=O)n2nnc(-c3ccccc3)c12)NCCc1cnc[nH]1`, for which the growth was -49.8% (active).

With `CC1Cc2c(N(C)C)ncnc2N(C)c2ccc(Cl)cc21` (stereo not drawn), the growth was 35.8% (inactive).

As to `O=C(Nc1ccc(F)cc1)c1cc([N+](=O)[O-])ccc1O`, the growth was 56.3% (inactive).

For `CC(=O)Nc1ccc2c(c1)/C(=C\C=C/c1ccc([N+](C)(C)C)cc1)c1ccccc1-2`, the growth was 80.1% (inactive).

As to `COc1ccc(-c2nc3sccn3c2-c2ccnc(NCCNS(=O)(=O)c3ccc(C(F)(F)F)cc3)n2)cc1`, the growth is 2.4% (active).

Take `O=C1C2=C(C(=O)c3c(O)ccc(O)c31)N(c1cccnc1)Cc1ccccc1O2`: the growth is -64.6% (active).

On to `CC(=O)Nc1ccc(S(=O)(=O)NC(CCC(=O)Nc2ccc(Cl)cc2)C(=O)O)cc1` (stereo not drawn), for which the growth was 81.1% (inactive).

In the case of `COc1ccc(-c2cn[nH]c2-c2cc(OC)c3c(c2)OCCO3)cc1`, the growth was 30.2% (inactive).

The next assay has as its system SK-MEL-28 melanoma. The description is as above. Conditions: 10 µM unless noted.
As for `Nc1c(C(=O)c2ccc(F)cc2)sc2nc3c(cc12)CCCC3`, the growth was 76.8% (inactive).

`COc1cccc(/C=C2\SC(N3CCN(c4ccccn4)CC3)=NC2=O)c1`: the growth was 110% (inactive).

With `CCCC(C(=O)OCC)C(C)OC(=O)OCC` (stereo not drawn), the growth is 107% (inactive).

As for `O=C(/C=C/CN1CCOCC1)Nc1cc2c(Nc3cccc(Cl)c3F)ncnc2cc1OCCOC(F)F`, the growth is 101% (inactive).

As to `COc1ccc(-c2nc3sccn3c2-c2ccnc(NCCCNS(=O)(=O)c3ccc4ccccc4c3)n2)cc1`, the growth is 80% (inactive).

`CC(CCc1ccccc1)NC(=O)c1n[nH]c(=O)c2ccccc12` (stereo not drawn): the growth was 118% (inactive).

For the compound `Cc1cc(NC(=O)COC(=O)c2sc3cc(F)ccc3c2Cl)no1`, the growth was 121% (inactive).

In the case of `COc1ccc(C(=O)c2cc(OC)c(OC)c(OC)c2)cc1/C=C/C(=O)c1ccc2c(c1)OCO2`, the growth is -57% (active).

Turning to `COc1ccc(/C=C/c2cc(N3CCOCC3)c3cc(F)c(F)cc3n2)cc1OC`, the growth is 51.4% (inactive).

Consider `CCn1cc(C(=O)O)c(=O)c2cc(F)c(N3CCN(S(=O)(=O)c4c(C)cc(C)cc4C)CC3)cc21`, for which the growth is 91.7% (inactive).

For `O=C(Nc1cc(C(F)(F)F)cc(C(F)(F)F)c1)Nc1ccc(OCc2nnc(-c3ccc(Cl)cc3)o2)c(F)c1`, the growth is 28.8% (inactive).

On to `O=C(c1ccncc1)N1N=C(c2ccc(Cl)cc2)CC1c1c[nH]c2ccccc12` (stereo not drawn), for which the growth is 107% (inactive).

As to `CC(Br)C(OC(=O)c1ccccc1Cl)c1cc2c(cc1Br)OCO2` (stereo not drawn), the growth was 94.5% (inactive).

Turning to `CCC(c1ccc(OC)cc1)C(CC)c1ccc(O)c(CN2CCCC2)c1` (stereo not drawn), the growth was -50.9% (active).

As to `CC(C)(C)OC(=O)N[C@@H](Cc1ccccc1)C(=O)N(Cc1ccccc1)C1(C(=O)NCc2ccccc2)CCN(Cc2ccccc2)CC1`, the growth is 69.9% (inactive).

With `Cn1c(-c2nonc2NC(=O)c2ccc(F)cc2)nc2ccccc21`, the growth is 110% (inactive).

Regarding `c1ccn2nnnc2c1`, the growth was 106% (inactive).

Take `c1cncc(CNc2ccccc2-c2nnc(Nc3ccc4c(c3)OCCO4)o2)c1`: the growth is 68.9% (inactive).

In the case of `COc1cc2nc(SCc3cc(OC)c(OC)c(OC)c3)n(Cc3ccccc3)c(=O)c2cc1OC`, the growth was 39.2% (inactive).

In the case of `COc1ccc(C(=O)N2CCN(C(=O)c3cc(OC)c(OC)c(OC)c3)CC2)cc1OCCCCOc1cc2c(cc1OC)C(=O)N1CCC[C@H]1C=N2`, the growth is 136% (inactive).

Turning to `O=S(=O)(NCCNc1cc(-c2cn(-c3ccccc3)nc2-c2ccccc2)ccn1)c1cccc2ccccc12`, the growth is 62.9% (inactive).

As to `O=S(=O)(NCCNc1nccc(-c2c(-c3ccccc3)nc3sccn23)n1)c1ccc(O)cc1`, the growth is 47.6% (inactive).

For `Cc1ccc2c(c1)C(C)Cc1c(N(C)C)ncnc1N2C` (stereo not drawn), the growth was 56.6% (inactive).

Consider `CCN(CC)c1cc(/C=C/c2ccc(OC)c(OC)c2)nc2cc(F)c(F)cc12`, for which the growth is 98.2% (inactive).

Take `COc1ccc(-c2nc3sccn3c2-c2ccnc(NCCCNS(=O)(=O)c3ccc(C)cc3)n2)cc1`: the growth was 41.5% (inactive).

`C=C1C(=O)O[C@H]2[C@H]1CC/C(Cn1cc(-c3ccc(N)cc3)nn1)=C\CC[C@@]1(C)O[C@@H]21`: the growth is -17% (active).

Consider `CC(C)N(Cc1ccc(CN(C(=O)CCl)C(C)C)cc1)C(=O)CCl`, for which the growth was 33.1% (inactive).

Take `COc1ccc(NC(=S)/N=c2\oc3c(OC)cccc3cc2-c2cc3ccccc3[nH]2)cc1`: the growth was 69.9% (inactive).

Take `Cc1cnc(NC(=O)C(Cc2ccccc2)NC(=O)c2ccccc2)s1` (stereo not drawn): the growth was 88.9% (inactive).

Take `CC(C)C[C@H](NC(=O)Cn1ccc(NCc2ccccc2)cc1=O)B(O)O`: the growth is 27.4% (inactive).

Regarding `CN1CCN(CCCOc2ccc3nc(Nc4ccc(C(F)(F)F)c(Cl)c4)ccc3c2)CC1`, the growth was -73.2% (active).

As for `O=C(CCCn1c2c(sc3ccccc32)c(=O)n2nnc(-c3ccccc3)c12)NCCc1cnc[nH]1`, the growth is -92% (active).

For `CC1Cc2c(N(C)C)ncnc2N(C)c2ccc(Cl)cc21` (stereo not drawn), the growth was 52.4% (inactive).

In the case of `O=C(Nc1ccc(F)cc1)c1cc([N+](=O)[O-])ccc1O`, the growth is 55.9% (inactive).

Consider `CC(=O)Nc1ccc2c(c1)/C(=C\C=C/c1ccc([N+](C)(C)C)cc1)c1ccccc1-2`, for which the growth was 66.3% (inactive).

Take `COc1ccc(-c2nc3sccn3c2-c2ccnc(NCCNS(=O)(=O)c3ccc(C(F)(F)F)cc3)n2)cc1`: the growth is 13.9% (inactive).

Regarding `O=C1C2=C(C(=O)c3c(O)ccc(O)c31)N(c1cccnc1)Cc1ccccc1O2`, the growth is -72% (active).

On to `CC(=O)Nc1ccc(S(=O)(=O)NC(CCC(=O)Nc2ccc(Cl)cc2)C(=O)O)cc1` (stereo not drawn), for which the growth is 94.4% (inactive).

Turning to `COc1ccc(-c2cn[nH]c2-c2cc(OC)c3c(c2)OCCO3)cc1`, the growth is 49.3% (inactive).
